These entries were drawn from the full list.
TDP1 cell CPT – growth inhibition of DT40 Tdp1-/-;hTDP1 cells with camptothecin (screen for TDP1 inhibitors). 420,000 tested, 12% active. chicken DT40 Tdp1-/-;hTDP1 cells + 20 nM CPT, ATP luminescence, 48 h. AID 686979. Potency, µM (doses to about 46.2 µM), for inactives: top-dose activity change, negative = growth inhibition, usual class: inhibitors; note: potency is the fitted concentration of half-maximal effect; % is set by controls: 0 for no effect and ±100 for the full control effect; nearly all actives have a fitted effect of over 55% in size
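Chicken DT40 Tdp1-/- cells complemented with human TDP1, 400 cells/well, exposed to compounds plus 20 nM camptothecin for at least 48 h at 37 C; viability read as ATP content by CellTiter-Glo luminescence.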
DT40 TDP1 no CPT – qHTS for Inhibitors of human tyrosyl-DNA phosphodiesterase 1 (TDP1): qHTS in cells in absence of CPT. DT40 Tdp1-/- hTDP1 cells, no CPT, ATP luminescence, 48 h. Potency, µM (highest dose often 46.2 µM), inactives show at the highest dose activity change, negative = growth inhibition, most hits filed as inhibitors. 420,000 tested, 15% active. AID 686978, 2013; note: potency is the fitted concentration of half-maximal effect; % is set by controls: 0 for no effect and ±100 for the full control effect; nearly all actives have a fitted effect of over 55% in size
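Growth kinetics read by CellTiter-Glo luminescence after ≥48 hr at 37 °C. Cells: DT40 Tdp1-/- stably carrying human TDP1, 400 per well, compound exposure in the absence of CPT (DMSO vehicle).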
S2 tox – viability counter-screen for ATXN expression inhibitors. S2 cells (HEK-293 line with an ATXN2-luciferase reporter) viability, CellTiter-Fluor protease fluorescence, 24 h. 400,000 tested, 0.49% active. Potency, µM (series often up to 56.7 µM), actives largely listed as cytotoxic. AID 651635; note: potency is the fitted concentration of half-maximal effect; nearly all actives have a fitted effect of over 40% in size
HepG2 tox – kills HepG2 cells in TGF-b inhibitor counter-screen | HepG2 CAGA-GFP viability, ATP luminescence, 18 h | Potency, µM (doses to about 46.1 µM), inactives show at the top dose activity change, negative = cytotoxicity, actives largely listed as cytotoxic | 410,000 tested, 0.76% active | AID 588856; note: potency is the fitted concentration of half-maximal effect
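CellTiter-Glo luminescence gave cytotoxicity after 18 hours at 37 degrees C. The cells were HepG2 CAGA-GFP in 1% FBS DMEM, stimulated with 500 pg/mL TGF-beta after compound addition. %Activity was normalised to no-cell wells (complete cell-killing) and DMSO (no toxicity), and curves were fitted and classified.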
TGFb SMAD3 inh – blocks TGF-b signaling; HepG2 CAGA-GFP TGF-b/SMAD3 reporter, GFP fluorescence, 18 h; TGF-beta stimulated, 500 pg/mL final; Potency, µM (top dose mostly 46.1 µM), without a hit: at the highest dose activity, negative = inhibition, hits mostly inhibitors; 410,000 tested, 1.2% active; AID 588855; note: potency is the fitted concentration of half-maximal effect; % is set by controls: 0 for no effect and ±100 for the full control effect; nearly all actives have a fitted effect of over 65% in size
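TGF-beta reporter screen: HEPG2 CAGA-GFP, 1% FBS, 500 pg/mL TGF-beta final, 18 h; per-cell GFP summed per well; curves fitted and categorized by class.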
ATXN2 expr inh – reduces ATXN2 reporter expression in HEK-293 cells | 360,000 tested, 0.72% active | HEK-293 ATXN2-luciferase reporter, luminescence, 24 h | Potency, µM (series often up to 57 µM), inactives show at the top dose activity change, negative = inhibition, actives largely listed as inhibitors | AID 1745845; note: potency is the fitted concentration of half-maximal effect; % is set by controls: 0 for no effect and ±100 for the full control effect; nearly all actives have a fitted effect of over 55% in size
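ATXN2-luciferase reporter cells (luciferase flanked by upstream and downstream ATXN2 gene portions) were treated 24 h at 37 °C with compounds at up to 57 uM. SteadyGlo luminescence gave expression; GF-AFC fluorescence gave viability.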
EBOV entry S4 rt – Ebola entry inhibition, ratio channel, screen 4; shares compounds with ATXN2 expr inh; 170 tested, 79% active; Ebola pseudovirus entry assay, ratio channel; AC50, µM; calls by dose curve
EBOV S4 blue – Ebola entry inhibition, blue channel, screen 4. calls only. AID 1117309. shares compounds with ATXN2 expr inh. 170 tested, under 10 active. Ebola virus entry assay, blue channel fluorescence ratio; Channel: blue; call rule not given here
EBOV S4 green – Ebola virus entry blockers, screen 4 green channel. 170 tested, under 10 active. Ebola virus entry reporter assay, green fluorescence channel; Channel: green. calls only. shares compounds with ATXN2 expr inh. AID 1117316; call rule not given here
* marks the source's active call; other numbers are inactive results; i = inactive; ? = inconclusive; . = not tested or not shown; ! = not confirmed by another sample; [ ] = remark or other dose. Unless noted, calls come from the whole dose curve; as a rule, active = well fitted curve in the direction sought with a large enough effect; inconclusive = small, poorly fitted or top-dose-only effect, or another doubt; inactive = no such curve, though single readings can be large; an effect the other way counts as inactive or inconclusive.

SMILES | TDP1 cell CPT | DT40 TDP1 no CPT | S2 tox | HepG2 tox | TGFb SMAD3 inh | ATXN2 expr inh | others
O=C(Nc1ccccc1)N1CC[C@@]2(CCCN(C(=O)Oc3ccccc3)C2)C1 | 5% | -11% | . | . | . | .
Cc1ccc(OCC(=O)N2CCN(CCc3ccncc3)CC2)cc1C | -20% | -21% | i | -29% | -10% | -3%
CC(C)C(Br)C(=O)NC(N)=O (configuration not stated) | 12% | 2% | i | . | . | -9%
COc1cccc2c1C(=O)c1c(O)c3c(c(O)c1C2=O)C[C@@](O)(C(C)=O)C[C@@H]3O[C@H]1C[C@H](N)[C@H](O)[C@H](C)O1 | 0.021µM* | 0.0058µM* | ? | 11% | ? | 10µM*! | EBOV entry S4 rt=2.4µM*;EBOV S4 blue=i;EBOV S4 green=i
CCOC(=O)C(O)(c1ccc(N(C)C(=O)COc2ccccc2)cc1)C(F)(F)F (configuration not stated) | -9% | 0% | i | -2% | 2% | -12%
COc1ccc(Cc2c(O)[nH]c(=S)[nH]c2=O)cc1 | 11% | 15% | i | -8% | 0% | -28%
COc1ccc2c(c1)C1(C(=O)O)CC=CCC1(C(=O)O)C2 (configuration not stated) | -1% | 1% | i | -5% | -24% | 12%
Cc1c(C=C2C(=O)N(C)C(=S)N(C)C2=O)c2ccccc2n1CC(=O)NCC1CCCO1 (configuration not stated) | ? | ? | i | 1% | 0% | -14%
CCn1cc(C(=O)NCCc2ccc(OC)c(OC)c2)c(=O)c2cc(S(=O)(=O)N(C)C3CCCCC3)ccc21 | ? | ? | . | -5% | ? | ?
C=CCO[C@@H](Cn1ccnc1)c1ccc(Cl)cc1Cl | . | . | i | . | . | .
FC(F)OC(F)(F)C(F)Cl (configuration not stated) | 4% | -13% | . | . | . | .
COc1ccc(NC(=O)CN2C(=O)C(C)N=C(c3ccccc3F)c3cc(Cl)ccc32)c(OC)c1 (configuration not stated) | ? | ? | . | -15% | ? | .
CC(CNC1CCCCC1)OC(=O)c1ccccc1 (configuration not stated) | ? | 6% | i | 5% | 6% | -2% | EBOV entry S4 rt=i;EBOV S4 blue=i;EBOV S4 green=i
OCC#CC[N+]1(CC#Cc2ccccc2)CCOCC1 | 6% | -4% | i | -10% | -5% | -15%
NC1CC1c1ccccc1 (configuration not stated) | . | . | . | . | . | 2%
CC[C@]12C=CCN3CCC4(c5cc(Br)c(OC)cc5N(C)C4[C@@](O)(C(=O)OC)[C@@H]1OC(C)=O)C32 (some centres not stated) | ? | ? | i | -11% | 2% | .
CCCN(CCc1cccs1)[C@H]1CCc2c(O)cccc2C1 | ? | ? | i | . | . | -7%
CN1CCN(CCC(=O)OC2CC3CCC(C2)N3C)CC1 (configuration not stated) | 15% | -25% | i | -1% | 2% | 0%
C=CCn1c(O)c(/C(C)=N/N2CCCCC2)c(=O)[nH]c1=O | 18% | -15% | i | -2% | -5% | -4%
CCOC(=O)c1c(NS(=O)(=O)c2ccccc2)n(CCCOC)c2nc3ccccc3nc12 | ? | ? | . | -1% | ? | -12%
Nc1ccccc1 | -17% | -19% | i | . | . | 13%
CCOc1cc2c(cc1OCC)-n1cccc1C(c1ccc(F)c(OC)c1)NC2 (configuration not stated) | ? | ? | i | -8% | -2% | -22%
COC(=O)C1=C(c2cccc(OCc3ccccc3)c2)C[C@@H]2CC[C@H]1N2C(=O)NCc1ccc(Cl)cc1 | ? | ? | i | 0% | -13% | -16%
Cc1ccc(C2C(=O)NC(=O)NC2=O)cc1 | -1% | -24% | i | -8% | -8% | -6%
Cc1cccc(-c2nc(CN3C(=O)CN=C(c4ccccc4)c4ccccc43)c(C)o2)c1 | ? | ? | ? | -52% | ? | ?
SMILES | TDP1 cell CPT | DT40 TDP1 no CPT | S2 tox | HepG2 tox | TGFb SMAD3 inh | ATXN2 expr inh | others
NCCCC(O)(P(=O)(O)O)P(=O)(O)O | -24% | -12% | i | . | . | 0% | EBOV entry S4 rt=i;EBOV S4 blue=i;EBOV S4 green=i
COc1ccc(CCNCc2ccc3c(c2)n(C)c(=O)n3C)cc1 | ? | -32% | i | 5% | 10% | 3%
COc1ccc(C)cc1NC(=O)c1cccn(Cc2ccccc2Cl)c1=O | -29% | -1% | i | -8% | 2% | 2%
Cc1ccccc1C1=NCC(=S)Nc2ccc(Cl)cc21 | ? | ? | i | -12% | 7% | -12%
O=Cc1cn(Cc2cccc(F)c2)c2ccccc12 | ? | ? | i | -45% | ? | ?
Cc1cccc(CN(C)C)c1OC(=O)N(C)C | 3% | 9% | i | 4% | -10% | 4%
O=C(O)c1ccc(=O)[nH]c1 | . | . | i | . | . | 12%
CC(C)CCON=O | -4% | -8% | . | . | . | .
COc1ccc2nc3oc(C(=O)N4CCC5(CC4)OCCO5)cc3cc2c1 | -22% | -18% | i | -9% | -1% | 11%
COc1ccc([C@H]2CC(=O)C=C(c3ccc4c5c(cccc35)CC4)C2)cc1 | ? | ? | i | 6% | -5% | 12%
C[C@@H](Cc1ccccc1)N(C)C | -15% | -17% | . | . | . | .
Cc1cc(N2CCNCC2)nc2ccccc12 | -9% | ? | i | -17% | -1% | ?
CCOC(=O)C1C(=O)N(C)C2(C)CC1c1cc(OC)ccc1O2 (configuration not stated) | 10% | -10% | i | -5% | 13% | 4%
CCOC(=O)c1c(C)[nH]c(C)c1C(=O)C(Cc1ccccc1)N(C)C (configuration not stated) | ? | ? | i | -13% | 30% | .
CCN1C[C@]2(OC(=O)c3ccccc3NC(C)=O)CC[C@H](OC)[C@@]34[C@H]5CC6[C@@H](OC)C[C@](O)(C(C[C@@H]23)[C@@H]14)[C@@]5(O)[C@@H]6OC | . | . | . | . | . | 4%

Screening data (PubChem)
